A selection follows. No count for the full screen is at hand.
B1: il2ra_site1_1z92_sap_14_mot_HHH_b1_05862_af2_000000270_0001_22_38_H_._HHH_b1_06212_0001_0000200007_0000001_0_0001_af2pred_0001_af2pred_1 (protein)
chain: SSSSSDLEELIEEIARELAEENNDEDLREELEKAAERLKKLGTSHERARKILEKLVKAARSSSSS
B2: il2ra_site2_3nfp_normal_mot_HHH_b2_07840_000000026_0001_18_34_H_._HHH_b1_00954_0001_0000200021_0000001_0 (protein)
chain: SSSSDLEERLRELLEELEELVKEGDEERFREVAREVIQLVYENNDHEAFAKLADLLYLIESSSSS
B3: il2ra_site1_1z92_normal_mot_c9a8daa1dfea21d1414aecde54be4f54_0001_1_af2_000000024_0001_32_46_H_._15f70e71ac3214bf43105af5abf4654e_0001_1_af2_0001_0000300029_000 … (protein)
chain: DEEAARKDLEFALKQGIPPRSVVRAVLLALEHELGDPEEALEVIERAIKLLNDPELEEVVEKLKP
B4: il2ra_site1_2b5i_sap_21_mot_HHH_b2_08159_000000245_0001_1_21_H_._8ad9ac091cb40d3f9ee7ab2e9a3a3379_0001_0001_0000400039_0000001_0_0001_af2pred_0001_af2pred_1 (protein)
chain: SSSSSELLEEAFELLEEADELAKKGNDEEAEKVLREAEELLEKAGNPSLLRLVRAALRLTSSSSS
B5: il2ra_site2_3nfp_normal_mot_HHH_b1_05627_af2_000000038_0001_43_56_H_._HHH_b1_05526_af2_0001_0000100005_0000001_0 (protein)
chain: SSSSDKAEEYVRAAMEAARYALEDGNPEVARRSLELARQLAESLGNEELREEVEELLQELSSSSS
B6: il2ra_site2_2erj_sap_21_mot_HHH_b1_00069_af2_000000103_0001_1_18_H_._HHH_b1_05528_af2_0001_0000500009_0000001_0_0001_af2pred_0001_af2pred (protein)
chain: SSSSDEIRRLYELAEELDKLLLEGDEEKVEELLEELEQLARETNTPSAEKVVRAIEKSLESSSSS
B7: il2ra_site1_2b5i_sap_8_mot_HHH_b2_04131_000000150_0001_1_16_H_._HHH_b2_06569_af2_0001_0000100002_0000001_0_0001_af2pred_dldesign_0_af2pred (protein)
chain: SSSSSSAEEFVNEAIEKAKELKAAGRPDEARRLLKLALKRARKANDADLVARVEALLAELSSSSS
B8: il2ra_site1_1z92_normal_mot_6c2800a769814540b5b47941e710ff28_0001_af2_000000005_0001_35_49_H_._6228ca5b8b091676f337a4c0a06dbe92_0001_0003_0000300038_0000001_0 (protein)
chain: DEFLIEQLLRKIEAGNEESAERIIERLLKNAGIPPEEVERIVEELLKLLKDGDPEEARKLLREAP
B9: il2ra_site2_2erj_sap_28_mot_3b06bd03f1c6bceadc68eab912867b79_0001_000000296_0001_36_50_H_._HHH_b2_07644_af2_0001_0000200004_0000001_0_0001 (protein)
chain: SSSSSDELKRAYELANALMHLVARNDREEFERISEEFEEIVEKLDSRTAREILESLERLISSSSS
B10: il2ra_site2_2erj_sap_26_mot_6c2800a769814540b5b47941e710ff28_0001_000000197_0001_35_49_H_._HHH_b2_05475_0001_0000200011_0000001_0_0001_af2pred_0001_af2pred (protein)
chain: DDEEYIEMWVELAAKRLGVPSVEVETRNGTLHVTVNGTDEAARRVLLAAELAAKAAGLPFETTEE
B11: il2ra_site1_3nfp_sap_15_mot_HHH_b1_05868_af2_000000129_0001_1_19_H_._HHH_b1_04163_af2_0001_0000300017_0000001_0_0001_af2pred_0001_af2pred (protein)
chain: SSSSSWREKAMEAILRAAELANDEELREELEKLLEKLREEGDPRALREAVKLLKEAAKRLSSSSS
B12: il2ra_site2_3nfp_sap_32_mot_HHH_b1_00050_000000292_0001_22_38_H_._HHH_b2_06764_0001_0000600039_0000001_0_0001 (protein)
chain: SSSSDESEEYFEAAFELVRLALEAGDPEAARRLLEMLELVAESQNDPELQRLVEELEEELSSSSS
B13: il2ra_site1_3nfp_sap_18_mot_ems_3hM_2054_af2_000000130_0001_3_20_H_._HHH_b2_07863_0001_0000600021_0000001_0_0001 (protein)
chain: SRILERFVKIARKRGNPEFARVVEILLEVLEQDPRLKRAIDKILFELVSGKLPPEEAEELAKELK
B14: il2ra_site2_3nfp_normal_mot_HHH_b2_05513_000000198_0001_20_37_H_._52c50354b804bec8c3157ba16786ada3_0001_0001_0001000025_0000001_0_af2pred_0001_1_af2pred_swapped (protein)
chain: DDLEERLRRSAELAGDPHDAVVFFIAFLEYELGDPEEAIELALEVAEELGDPELERIIRELRKLP
B15: il2ra_site2_3nfp_normal_mot_HHH_b1_00239_000000199_0001_23_39_H_._HHH_b2_02904_0001_0000200025_0000001_0 (protein)
chain: SSSSNEEILREAAELLLELLEERGDEEELRELEELLEELKRHGDPELQLELYAVLARIYSSSSSS
B16: il2ra_site1_2b5i_normal_mot_3116615af0ee64d731c1c85d8523bf51_0001_000000216_0001_15_32_H_._HHH_b1_07838_af2_0001_0000100001_0000001_0_af2pred_dldesign_0_af2pred (protein)
chain: SSSSSALEKEVEETLAKADELKAAGKRREALEALEKIHKKLSAADAEDLQEKVEKKAKELSSSSS
B17: il2ra_site1_3nfp_normal_mot_eb5a5eebac1e5153f932cc6c3f4b2787_0001_af2_000000065_0001_18_33_H_._HHH_b2_04044_0002_0000100009_0000001_0 (protein)
chain: SSSSSDEEIRERVEELLEEAKHIPDYREASRLVEEAYRLAAELGDPELSELIYRVMREIVSSSSS
B18: il2ra_site1_3nfp_sap_21_mot_HHH_b2_02066_af2_000000034_0001_1_16_H_._c2845cfc7c062bbeb7cd94dd36b2ebbf_0001_af2_0001_0000100001_0000001_0_0001_af2pred_0001_af2pr … (protein)
chain: SSSEEELQELFKLALELHKKLTNPEARQVVIHAMALVARATRTKDPELERRAREAIEEAEELDSS
B19: il2ra_site2_2erj_normal_mot_HHH_b2_06726_000000006_0001_1_16_H_._HHH_b1_04199_0001_0000300043_0000001_1_af2pred_0001_af2pred (protein)
chain: SSSSSSEYREEIEELIEEARRVDEEEAVALLAEAAFLAVRNKDEEIFREVAELSLELYRRSSSSS
B20: il2ra_site2_3nfp_sap_23_mot_347257a5708f0dc4a322ca97a98db719_0001_1_af2_000000210_0001_36_49_H_._796cb09f51c241c629a2416424e53d75_0001_0001_0000100001_0000001_0 … (protein)
chain: SSSSDKEEERVEELLEELKRLIEEGDEEKARRAFAEAAHLIFELNDSELFARLAELALELWSSSS
B21: il2ra_site1_3nfp_sap_17_mot_HHH_b1_01159_af2_000000107_0001_1_20_H_._HHH_b1_00510_0001_0000100012_0000001_0_0001 (protein)
chain: DEEEIRREIEELLEEDPQEAMQFAMKLAHEAMRNNDPELLRVVLEALLKVTGDPSVKKLLEVARR
B22: il2ra_site1_1z92_normal_mot_HHH_b1_03515_000000289_0001_1_19_H_._HHH_b2_04566_af2_0001_0000100001_0000001_0 (protein)
chain: SSSDEEQARRSLERLVEDAVKLAGLSEEQKEKLEELVEELIERGVDFLEAIKLIDELARELSSSS
B23: il2ra_site1_2b5i_sap_13_mot_HHH_b2_07160_000000135_0001_1_14_H_._HHH_b1_04051_0001_0000500030_0000001_1_0001_af2pred_dldesign_0_af2pred (protein)
chain: SSSSSLGRRRRELLERADKAFKAEDYELLKELLKEVKELVEKTKRKSDKAILKLIEEALEESSSS
B24: il2ra_site2_2erj_sap_21_mot_6ec3e94b46d95805cdcdc10c0c108f03_0001_af2_000000040_0001_36_50_H_._HHH_b2_04396_0001_0000200006_0000001_0_0001 (protein)
chain: SSSSSEWEEAARLSVLLLEAARKNDEELLEELRREAEELIKEIKNPAARRYLEFALRDVERSSSS
B25: il2ra_site1_1z92_sap_19_mot_HHH_b2_03511_af2_000000113_0001_41_54_H_._HHH_b2_01993_af2_0001_0000400041_0000001_0_0001 (protein)
chain: DEAEEVIERAIEAVERGDPEEVRRLLEKLIEHTGDPALRFLLEVLERKLEAGNYKAARAILEKSR
B26: il2ra_site2_3nfp_normal_mot_HHH_b2_04451_000000238_0001_21_37_H_._HHH_b1_08573_0001_0000400020_0000001_0 (protein)
chain: SSSDEEERIEELIELVEELIKEGDRTEALQVLLEASELAAKLGDEELARILLELFLLLQEKSSSS

Target: il2ra, P01589
Assay: yeast display titration

Chain of il2ra, P01589 (P01589 whole entry): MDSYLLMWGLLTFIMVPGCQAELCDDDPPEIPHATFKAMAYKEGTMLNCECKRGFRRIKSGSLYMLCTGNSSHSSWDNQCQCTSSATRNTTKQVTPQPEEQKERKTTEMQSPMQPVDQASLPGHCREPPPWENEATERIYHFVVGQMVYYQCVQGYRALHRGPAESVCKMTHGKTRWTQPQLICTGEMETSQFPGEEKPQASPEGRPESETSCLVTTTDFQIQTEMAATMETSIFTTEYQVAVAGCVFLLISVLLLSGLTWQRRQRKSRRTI

Apparent Kd, inactive:
B1 no binding seen, B2 no binding seen, B3 no binding seen, B4 no binding seen, B5 no binding seen, B6 no binding seen, B7 no binding seen, B8 no binding seen, B9 no binding seen, B10 no binding seen, B11 no binding seen, B12 no binding seen, B13 no binding seen, B14 no binding seen, B15 no binding seen, B16 no binding seen, B17 no binding seen, B18 no binding seen, B19 no binding seen, B20 no binding seen, B21 no binding seen, B22 no binding seen, B23 > 0.487 µM, B24 no binding seen, B25 no binding seen, B26 no binding seen
